Experimental data published in PubChem BioAssay (NCI).
The panel holds about 83,000 compounds, 20% with a hit somewhere; the sample as a whole holds those more often.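 Percent growth is the endpoint: 0 to 100 indicates growth inhibition (40 means 60% inhibition), 0 means no net growth, and negative values indicate cell death.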 A number with no mark means an inactive call. Activity calls are given as the source filed them. How the source made its calls: active means growth percent below 10; inactive means the rest.

Assays:
Assay in all cases: NCI-60 one-dose screen, 48 h (100 = growth as untreated, 0 = no growth, -100 = all killed)
Details in all cases: 10 µM unless noted
[1] = system: SR leukemia
[2] = system: RPMI-8226 leukemia
[3] = system: OVCAR-5 ovarian
[4] = system: OVCAR-4 ovarian
[5] = system: SK-OV-3 ovarian
[6] = system: IGROV1 ovarian
[7] = system: OVCAR-3 ovarian
[8] = system: HS 578T breast
[9] = system: NCI/ADR-RES ovarian

Row | SMILES | growth [1] | growth [2] | growth [3] | growth [4] | growth [5] | growth [6] | growth [7] | growth [8] | growth [9]
1 | CCOC(=O)Nc1cc(-c2ccc(C)c(NS(C)(=O)=O)c2)nn2c(C)nnc12 | 24.9% | -20.4% (active) | 32.2% | 22.8% | 4.31% (active) | -45.6% (active) | -10.4% (active) | 9.38% (active) | 53.3%
2 | CC1=C([Se]CC(OC(=O)[C@@H](CSSC(C)(C)C)NC(=O)C(C)(C)C)C(=O)NCCCCCC(=O)OCc2ccccc2)C(=O)c2ccccc2C1=O (stereo not given in full) | 29.2% | -11% (active) | -28.7% (active) | 14.5% | -17.5% (active) | -60.9% (active) | 1.96% (active) | 13.6% | -12.4% (active)
3 | CCCCCc1c(C)[nH]c(/C=C2\N=C(c3ccc[nH]3)C=C2Oc2ccc(Cl)cc2)c1C | -9.44% [100 µM] (active) | -32.8% [100 µM] (active) | -3.17% [100 µM] (active) | 12.6% [100 µM] | 1.44% [100 µM] (active) | 13.3% [100 µM] | -96.2% [100 µM] (active) | 3.26% [100 µM] (active) | 5.31% [100 µM] (active)
4 | Cc1cc2c(cc1C)[n+](Cc1ccc3ccccc3c1)cn2Cc1ccc2ccccc2c1 | -50.6% (active) | -49.6% (active) | -87.1% (active) | -76% (active) | -27% (active) | -84.9% (active) | -94.2% (active) | – | 80.7%
